From PubChem BioAssay
Only some compounds are listed: those with a hit (about 3.8% of all), similar ones and a draw of the others.
TGFb inhibitor: qHTS for Inhibitors of TGF-b; HepG2 CAGA-GFP TGF-b/SMAD3 reporter, GFP fluorescence, 18 h; TGF-beta stimulated, 500 pg/mL final; Potency, µM (doses to about 46.1 µM), actives largely listed as inhibitors; 410,000 tested, 1.2% active; AID 588855, 2011; note: nearly all actives have a fitted effect of over 65% in size
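Read-out: total well GFP (ex488/em500-530) summed from mean per-cell fluorescence. Cells: HEPG2 CAGA-GFP, 1% FBS DMEM, 18 h at 37 degrees C with 500 pg/mL final TGF-beta. Unstimulated wells served as the full-inhibition control; stimulated DMSO wells = 0%.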
S2 tox: Viability Counterscreen for Primary qHTS for Inhibitors of ATXN expression. S2 cells (HEK-293 line with an ATXN2-luciferase reporter) viability, CellTiter-Fluor protease fluorescence, 24 h. Potency, µM (titrated, usually from 56.7 µM), most hits filed as cytotoxic. 400,000 tested, 0.49% active; note: nearly all actives have a fitted effect of over 40% in size
ATXN2 expr inh: Primary qHTS for Inhibitors of ATXN expression; 360,000 tested, 0.72% active; HEK-293 ATXN2-luciferase reporter, luminescence, 24 h; Potency, µM (series often up to 57 µM), actives largely listed as inhibitors; note: nearly all actives have a fitted effect of over 55% in size
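qHTS (up to 57 uM final) was run with 24 h compound exposure of reporter cells at 37 °C. Each well was multiplexed: SteadyGlo luminescence measured ATXN2-luciferase expression after a fluorogenic Gly-Phe-AFC viability readout (25 uM final).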
HT1080 IDH1KD tx: qHTS for induction of synthetic lethality in tumor cells producing 2HG: qHTS for the HT-1080-IDH1KD cell line | Potency, µM (top dose mostly 46.1 µM), usual class: cytotoxic | HT-1080 IDH1 knockdown viability, ATP luminescence, 48 h | AID 686971, 2013 | 360,000 tested, 2% active
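After a 2 h attachment period, IDH1KD HT-1080 cells took pin-transferred compound for 48 h at 37 °C; ATP-based luminescence after 10 min room-temperature reagent incubation reported viability.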
HepG2 tox: qHTS for Inhibitors of TGF-b: Cytotox Counterscreen | HepG2 CAGA-GFP viability, ATP luminescence, 18 h | Potency, µM (series often up to 46.1 µM), hits mostly cytotoxic | AID 588856, 2011 | 410,000 tested, 0.76% active
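CellTiter-Glo luminescence gave cytotoxicity after 18 hours at 37 degrees C. The cells were HepG2 CAGA-GFP in 1% FBS DMEM, stimulated with 500 pg/mL TGF-beta after compound addition. %Activity was normalised to no-cell wells (complete cell-killing) and DMSO (no toxicity), and curves were fitted and classified.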
HT1080-NT tox: qHTS for induction of synthetic lethality in tumor cells producing 2HG: qHTS for the HT-1080-NT fibrosarcoma cell line; HT-1080-NT fibrosarcoma viability, CellTiter-Glo ATP luminescence, 48 h; Potency, µM (top dose mostly 46.1 µM), most hits filed as cytotoxic; 360,000 tested, 1.6% active; AID 686970, 2013;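 note: NT is the 2HG producing partner of a matched IDH1 knockdown line; nearly all actives have a fitted effect of over 55% in size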
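750 cells/well, RPMI + 5% FBS; 2 h settle, compound pin-transfer, 48 h at 37 degrees C. CellTiter-Glo 10 min RT, luminescence. Normalized to DMSO and media-only wells.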
Numbers stand for hits; n = inactive; u = inconclusive; x = no result shown; [ ] = remark or other dose. Calls come from the whole dose curve; as a rule, active = well fitted curve in the direction sought with a large enough effect; inconclusive = small, poorly fitted or top-dose-only effect, or another doubt; inactive = no such curve, though single readings can be large; an effect the other way counts as inactive or inconclusive.

SMILES | TGFb inhibitor | S2 tox | ATXN2 expr inh | HT1080 IDH1KD tx | HepG2 tox | HT1080-NT tox
CCSc1nc(-c2ccccc2)nc(C(Cl)Cl)n1 | 5.62µM | u | u | u | 7.08µM | u
COc1ccc(C2NC(C(=O)O)Cc3c2[nH]c2ccccc32)cc1CN1CCN(c2ccc(F)cc2)CC1 (stereo unspecified) | n | n | n | n | n | n
CC(C)(C)CC(C)(C)N=C1Nc2cc(Cl)c(Cl)cc2N[C@]12C[C@H]1CCCC(=O)N3CC[C@@H](C2)[C@@H]13 | 7.1µM | x | x | x | n | x
Cc1c(Cl)cccc1NC(=O)CC(c1cccs1)N1Cc2ccccc2C1=O (stereo unspecified) | u | n | n | x | n | x
COC(=O)c1cc2occc2n1CC(=O)Nc1ccc(C)cc1Cl | n | n | n | x | n | x
C=CCc1cccc(/C=N/NC(=O)CNc2ccccc2)c1O | u | u | 18µM | 18µM | n | u
COc1ccc(-c2cc(-c3ccc(C)cc3)n[nH]2)c(O)c1 | u | u | x | u | n | n
O=C(COC(=O)/C=C/c1ccccc1)Nc1ccc(Cl)cn1 | n | n | n | n | n | n
Cc1c2oc3c(C)ccc(C(=O)NC4C(=O)NC(C(C)C)C(=O)N5CCCC5C(=O)N(C)CC(=O)N(C)C(C(C)C)C(=O)OC4C)c3nc-2c(C(=O)NC2C(=O)NC(C(C)C)C(=O)N3CCCC3C(=O)N(C)CC(=O)N(C)C(C(C)C)C(=O)OC2C)c(N)c1=O (stereo unspecified) | x | x | 0.0004µM | x | x | x
O=CC(=O)c1ccc(Br)cc1 | n | x | x | x | n | x
CC(C)CNC(C(=O)Nc1ccc([N+](=O)[O-])cc1Br)c1ccccc1 (stereo unspecified) | n | n | x | n | n | n
Cc1ccc(C(c2nc3ccccc3[nH]2)n2c(-c3ccccc3)nc3ccccc32)cc1 (stereo unspecified) | 20µM | u | n | u | n | n
Cc1ccccc1CN(C)CCS(=O)(=O)c1cc(Cl)ccc1Cl | u | n | n | 13µM | n | 16µM
COc1ccc(/C=N\NC(=O)c2ccc(F)cc2)cc1COc1ccccc1C(N)=O | u | n | n | n | n | n
COc1ccc(C2=CC(c3ccc(F)cc3)n3ncc(C(=O)Nc4ccc(C)cc4)c3N2)cc1 (stereo unspecified) | u | n | n | x | n | x
CC1(C)Cc2c(cnn2-c2ccccc2)C(=O)/C1=N\NC(=O)c1ccccc1N | n | n | n | n | n | u
CCOc1cc(/C=N/Nc2nc(C)cc(=O)[nH]2)ccc1O | n | n | n | n | n | n
CCOC(=O)CC(NC(=O)CCc1c(C)nc2c(-c3ccccc3)c(C)nn2c1C)c1ccc(OC(C)C)cc1 (stereo unspecified) | 16µM | x | u | x | n | x
O=C(c1ccc(Cn2c(=S)[nH]c3ccccc3c2=O)cc1)N1CCN(c2ccccn2)CC1 | u | n | 16µM | n | n | u
C[C@@H]1CCCCCCCCC(=O)OCCN[C@H](C)CCCCCCCCC(=O)OCCN[C@H](C)CCCCCCCCC(=O)OCCN1 | 16µM | 20µM | u | n | n | n
COc1ccc(/C=N/Nc2nnc(C)n2N)cc1OC(C)=O | 10µM | n | n | 16µM | 13µM | 23µM
CN(CC1(C)CCCO1)S(=O)(=O)c1ccc(Cl)c(S(N)(=O)=O)c1 (stereo unspecified) | x | n | n | x | x | x
Cc1c(Cl)cccc1NC(=O)CC(c1ccc(F)cc1)N1Cc2ccccc2C1=O (stereo unspecified) | 17.8µM | x | x | x | n | x
Cc1c(C(=O)N2CCN(C(C)C)CC2)sc2ncnc(NCc3ccco3)c12 | x | n | x | x | x | x
C[C@H](c1ccccc1)N1C[C@H](COCc2ccccc2)Oc2cc(N3CC[C@@H](N(C)C)C3)ccc2S1(=O)=O | x | n | n | n | x | n
SMILES | TGFb inhibitor | S2 tox | ATXN2 expr inh | HT1080 IDH1KD tx | HepG2 tox | HT1080-NT tox
O=C(Nc1nc2ccc(S(=O)(=O)N3CCCC3)cc2s1)c1cccc(F)c1 | n | n | n | x | n | x
COc1cc(CCC(=O)Nc2ccc(Br)c(C(F)(F)F)c2)cc(OC)c1OC | 16µM | n | n | u | n | n
OC1(c2ccc3c(c2)CN(Cc2nccs2)CCO3)CCN(c2ccccc2F)CC1 | x | n | x | x | x | x
O=S1(=O)C=C(Sc2nc3ccccc3s2)c2ccccc21 | 2.8µM | 7.1µM | u | 2.6µM | 11µM | 2.3µM
COc1ccccc1NC(=O)c1c(N=Cc2c(O)ccc3ccccc23)cnn1C | n | u | n | 5.8µM | n | 8.2µM
NC(=O)c1c(NC(=O)c2ccc([N+](=O)[O-])o2)sc2c1CCCC2 | u | n | n | u | n | u
Nn1cnnc1N/N=C/c1cccc(Cl)c1Cl | u | n | n | 18µM | n | u
CCC1CSC(Nc2ccc(C(=O)/C=C/c3cccc(C)c3)cc2)=N1 (stereo unspecified) | 18µM | n | n | u | n | u
CCOc1ccccc1CNC(=O)C1CCN(C(=O)N2CC(CC)Oc3ccc(C)cc32)CC1 (stereo unspecified) | 10µM | x | x | x | n | x
CCCCc1ccc(NC(=O)C2(C)Cc3ccccc3C(=O)O2)cc1 (stereo unspecified) | n | n | n | x | n | x
O=C(CSc1nnnn1-c1ccccc1)Nc1ncc(Cc2ccccc2Cl)s1 | n | n | x | n | n | n
O=C(O)CCCC[P+](c1ccccc1)(c1ccccc1)c1ccccc1 | x | n | n | x | x | x
CC1COC2(CCN(c3nc(=O)c4cc(C(F)(F)F)cc([N+](=O)[O-])c4s3)CC2)O1 (stereo unspecified) | x | x | n | x | x | x
COc1cccc(/C=N/NC(=O)C(=O)Nc2ccccc2OC(F)(F)C(F)F)c1 | n | n | n | n | n | n
Cc1cc(NC(=O)c2cccn2-c2nnc(N3CCCCC3)s2)ccc1Br | 8.9µM | x | x | x | n | x
Cc1cc(S(=O)(=O)NC2CCN(Cc3ccccc3)CC2)c(C)cc1Cl | u | n | n | 20.6µM | n | u
COc1ccccc1CNC(=O)c1ccc(CN2CC(=O)N3CCCCC3C2=O)cc1 (stereo unspecified) | n | x | x | x | n | x
COc1ccc(NS(=O)(=O)c2ccc(Cl)c(N)c2)cc1Br | u | n | n | n | n | n
COc1cccc2cc(C(=O)N3CCc4ccccc4C3)c(=O)oc12 | n | n | n | n | n | n
COc1ccccc1NC(=O)c1sc2nc3c(c(C(F)(F)F)c2c1N)CN(C(C)=O)CC3 | n | n | n | x | n | x
COc1cc(-c2cc3nc(NCCc4ccncc4)ccn3n2)cc(OC)c1OC | n | n | n | n | n | n
CCN=c1scc(-c2ccc3c(c2)NC(=O)CO3)n1N=C1CCCC1 | n | n | n | u | n | u
